The supplement of paper PMC9801561
± gives the standard deviation of the averaged measurements.

What was measured:
[1] = system: Escherichia coli Nissle 1917; test: area under OmniLog respiration curve over 48 h (OmniLog units x h); higher = more growth / nutrient utilisation; extreme values may be limits of the assay; conditions: incubation: 48 h, 37 °C
[2] = system: Escherichia coli Nissle 1917; test: DuctApe activity index of respiration/growth curve (0 no growth to 9 maximum) (index 0-9); higher = more growth / nutrient utilisation, active = 3 or more; extreme values may be limits of the assay; conditions: incubation: 48 h, 37 °C
[3] = nutrient role: sole phosphorus source (pyruvate carbon)
[4] = nutrient role: sole sulfur source (pyruvate carbon)
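Wherever DuctApe activity index of respiration/growth curve (0 no growth to 9 maximum) is given: biolog PM4 phosphorus and sulfur plates, tetrazolium violet dye reduction read in the OmniLog every 15 min, kinetic curves scored by DuctApe, each plate run in triplicate.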

Row | Compound | area under OmniLog respiration curve [1, 3] | DuctApe activity index [2, 3] | area under OmniLog respiration curve [1, 4] | DuctApe activity index [2, 4]
1 | O=P1(O)OP(=O)(O)OP(=O)(O)O1 [Trimetaphosphate] | 9730 ± 800 | 9 (active) |  | 
2 | O=S(=O)(O)SSS(=O)(=O)O [Tetrathionate] |  |  | 7150 ± 120 | 7.67 (active)
3 | N[C@H](CS)C(=O)O [D-Cysteine] |  |  | 7100 ± 110 | 7.33 (active)
